{"source": "PubChem BioAssay", "note": "Values without a mark were called inactive. No rule for the calls is given here.", "data": [{"biological_target": "Pantothenate synthetase (Mycobacterium tuberculosis (strain ATCC 25618 / H37Rv)) (UniProt P9WIL5)", "sequence (P9WIL5 whole entry, looked up)": "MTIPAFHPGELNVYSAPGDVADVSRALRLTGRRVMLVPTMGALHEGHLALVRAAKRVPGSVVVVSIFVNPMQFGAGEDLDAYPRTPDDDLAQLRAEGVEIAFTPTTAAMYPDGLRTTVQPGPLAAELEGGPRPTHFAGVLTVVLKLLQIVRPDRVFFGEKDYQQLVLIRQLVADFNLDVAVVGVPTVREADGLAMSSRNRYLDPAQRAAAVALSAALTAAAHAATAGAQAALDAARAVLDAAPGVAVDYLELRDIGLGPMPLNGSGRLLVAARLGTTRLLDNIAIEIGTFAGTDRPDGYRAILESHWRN", "experiment": "Recombinant Mtb pantothenate synthetase (PanC) inhibitors, coupled enzyme, confirmatory (AID 375);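 also: 0% = full reaction with vehicle and 100% = no enzyme background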", "conditions": "coupled enzyme assay; at 10 µM, hits give high values", "units": {"inhibition": "%"}, "values": [{"smiles": "Cc1cc(C)n2cc(CSc3nnnn3-c3ccc(Cl)cc3)nc2n1", "inhibition": 0}, {"smiles": "Cc1ccc(Nc2cc(C)nc3nnnn23)cc1", "inhibition": 6}, {"smiles": "CCOCCCNC(=O)C(NC(=O)c1ccccn1)c1ccc(C)cc1", "note": "(stereo not drawn)", "inhibition": 0}, {"smiles": "Cc1cccc2cc(C#N)c(SCCN3CCCCC3)nc12", "inhibition": 0}, {"smiles": "O=C(CSc1nnc(NC(=O)C2CCC2)s1)NC1CC1", "inhibition": 0}, {"smiles": "COc1ccccc1CNC(=O)C1CCCN(S(=O)(=O)c2cnc[nH]2)C1", "note": "(stereo not drawn)", "inhibition": 0}, {"smiles": "O=C(C1CC1(c1ccccc1)c1ccccc1)N1CCOCC1", "note": "(stereo not drawn)", "inhibition": 0}, {"smiles": "CCN1C(=O)CC(C(=O)Nc2ccc(F)cc2)SC1=Nc1ccc2c(c1)OCO2", "note": "(stereo not drawn)", "inhibition": 6}, {"smiles": "CCOC(=O)c1c(NC(=O)c2ccn(CC)n2)sc2c1CCCC2", "inhibition": 3}, {"smiles": "O=c1c2ccccc2sn1-c1ccc(S(=O)(=O)N2CCCCC2)cc1", "inhibition": 0}, {"smiles": "O=C(NC1CCCCCC1)C1CCCN(S(=O)(=O)c2cccs2)C1", "note": "(stereo not drawn)", "inhibition": 0}, {"smiles": "COc1ccc(S(=O)(=O)CCC(=O)O)cc1", "inhibition": 6}, {"smiles": "COc1ccccc1NC1=NC2(CCCC2)N=C(N)N1", "inhibition": 0}, {"smiles": "C#CC1(O)CC(C)N(C)C(C)C1", "note": "(stereo not drawn)", "inhibition": 6}, {"smiles": "CC(C)(C)OC(=O)N1CC=C2C(C#N)=C(N)C(C#N)(C#N)[C@H](c3cccnc3)[C@H]2C1", "inhibition": 5}, {"smiles": "CN(CC(=O)N1CCCCC1)S(=O)(=O)c1cccc2cccnc12", "inhibition": 0}, {"smiles": "O=C(NCCN1CCN(c2ccccc2)CC1)c1ccc(NC(=O)C2CCCO2)cc1", "note": "(stereo not drawn)", "inhibition": 2}, {"smiles": "CCOc1cc(S(=O)(=O)Nc2ccccn2)ccc1F", "inhibition": 0}, {"smiles": "O=C(COc1ccccc1Cl)OCC(=O)N1CCN(S(=O)(=O)c2ccccc2)CC1", "inhibition": 8}, {"smiles": "CCn1nnnc1SCC(=O)Nc1nnc(C(C)C)s1", "inhibition": 3}, {"smiles": "Cc1ccc(C(=O)Nc2c(C(=O)N3CCOCC3)cnn2-c2ccccc2)cc1", "inhibition": 0}, {"smiles": "O=C(Nc1cc(Cl)ccc1Cl)c1noc2c1CCCC2", "inhibition": 2}, {"smiles": "COC(=O)c1ccc(NC(=O)C2C3CCC(C3)C2C(=O)O)cc1", "note": "(stereo not drawn)", "inhibition": 0}]}]}
